Measured values as given in PubChem BioAssay (NCATS).
Records with an inconclusive call do not appear. A number with no mark means an inactive call. Active and inactive are the calls of the source. Calls come from the whole dose curve; as a rule, active = well fitted inhibition curve with a large enough effect; inconclusive = small, poorly fitted or top-dose-only effect; inactive = flat fitted curve, though single readings scatter.

Tested on: CRL-7250
Assay: Cytotoxic Profiling of Annotated Libraries Using Quantitative High-Throughput Screening (AID 1296008); note: nearly all actives have a fitted effect of over 60% in size
Conditions: Five cell lines viability, CellTiter-Glo ATP luminescence, 48-72 h; max response: stronger effect = lower value
Procedure, shortened: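 Cytotoxicity was measured as CellTiter-Glo ATP luminescence, read after 10 min at room temperature. Compound treatment of the cells lasted 48 or 72 hr at 37 degrees Celsius in a qHTS format.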
% is set by controls: 0 for no effect and ±100 for the full control effect.

| SMILES | outcome | max response |
| --- | --- | --- |
| COCCOc1ccc(N2CCN(CCn3ncc4c3nc(N)n3nc(-c5ccco5)nc43)CC2)cc1 | inactive |  |
| CC(O)CCC1C(CO[C@@H]2O[C@H](CO)[C@@H](O)[C@H](O)[C@H]2O)CC(O)CC1(C)C (stereo partly specified) | inactive |  |
| CC1=CC(=O)CC(C)(C)C1/C=C/C(C)O[C@@H]1O[C@H](CO)[C@@H](O)[C@H](O)[C@H]1O[C@@H]1OC[C@](O)(CO)[C@H]1O (stereo partly specified) |  | -0.149% |
| Cn1c2ccc(F)cc2c2c(C(=O)N3CCCC3)cn(-c3ccccc3)c(=O)c21 | inactive |  |
| C=C1C[C@]23C[C@H]1CC[C@H]2[C@@]1(C)CCC[C@@]2(C)C(=O)O[C@@H]([C@@H]3O)[C@@H]12 |  | -15.4% |
| C=C[C@H]1[C@H](O[C@@H]2O[C@H](CO)[C@@H](O)[C@H](O)[C@H]2O)OC=C(C(=O)OC)[C@H]1C/C=C(/C=O)[C@@H]1C(C(=O)OC)=CO[C@@H](O[C@@H]2O[C@H](CO)[C@@H](O)[C@H](O)[C@H]2O)[C@@H]1C=C |  | -8.61% |
| CCCCNc1ccc(-c2ccc(CN3CCOCC3)cn2)c(NC2CCC(O)CC2)c1 (stereo unspecified) | inactive |  |
| CC(=O)O[C@H]1C[C@@]2(C)[C@@H](CC[C@H]3[C@@]4(C)C=CC(=O)[C@@H](C)[C@@H]4[C@H](O)C(=O)[C@@]32C)/C1=C(/CCC=C(C)C)C(=O)O |  | -28.1% |
| C=C1CCC2C(C)(COC(C)=O)CCCC2(C)C1CCC(C)CC(=O)O (stereo unspecified) |  | -3% |
| CN(CCc1ccc(Nc2ncc(-c3cccnc3)s2)cc1)Cc1ccccc1 |  | -10.2% |
| C[C@H](NC(=O)CCc1nc2ccccc2c(=O)[nH]1)c1ccccc1 |  | -24% |
| Cc1cnc(Nc2ccc(F)cc2Cl)nc1-c1c[nH]c(C(=O)NC(CO)c2cccc(Cl)c2)c1 (stereo unspecified) |  | -0.447% |
| C=CC(C)(O)CC/C=C(\C)C(=O)OC1C(O)C(CO)OC(OC(=O)C23CCC(C)(C)CC2C2=CCC4C5(C)CCC(OC6OC(COC7OCC(OC(C)=O)C(O)C7OC7OC(COC(C)=O)C(O)C(O)C7O)C(O)C(O)C6O)C(C)(C)C5CCC4(C)C2(C)C(O)C3O)C1OC1OCC(OC2OCC(O)C(OC3OCC(O)C(O)C3O)C2O)C(O)C1O (stereo unspecified) |  | -9.65% |
| C=C(C(=O)O)[C@@H]1CC[C@@]2(C)CC[C@H](O)[C@@]2(C(C)=O)C1 | inactive |  |
| COC(=O)C1=COC(OC2OC(CO)C(O)C(O)C2O)C2C1C=CC2(O)CO (stereo unspecified) | inactive |  |
| OC[C@H]1O[C@@H](Oc2cc(O)c3c(c2)O[C@@H](c2ccc(O)cc2)[C@H](O)C3)[C@H](O)[C@@H](O)[C@@H]1O |  | -1.22% |
| CCC(C(=O)O)c1ccc(N2Cc3ccccc3C2=O)cc1 (stereo unspecified) |  | -5.22% |
| CCCCOC(=O)NC(=O)C1c2ccccc2Oc2ccccc21 |  | -2.73% |
| CC(C)=CCC(O)/C(C)=C/CO[C@@H]1O[C@H](CO)[C@@H](O)[C@H](O)[C@H]1O (stereo partly specified) | inactive |  |
| CS(=O)(=O)NCC1CCC(Nc2nc3c(s2)CCSc2ccccc2-3)CC1 (stereo unspecified) |  | -26.8% |
| OC[C@H]1O[C@@H](Oc2ccccc2)[C@H](O)[C@@H](O)[C@@H]1O | inactive |  |
| O=C(OC[C@H]1O[C@H](O[C@]2(CO)O[C@H](CO)[C@@H](O)[C@@H]2O)[C@H](O)[C@@H](O)[C@@H]1O)c1ccccc1 |  | -1.41% |
| CCO[C@@H]1OC(=O)C[C@@H]1NC(=O)[C@@H]1CCCN1C(=O)[C@@H](NC(=O)c1ccc(N)c(Cl)c1)C(C)(C)C |  | 1.63% |
| C=CC[C@]12C[C@@H](OC)C(=O)C(OC)=C1O[C@@H](c1cc(OC)c3c(c1)OCO3)[C@@H]2C |  | 4.3% |
| N#Cc1cc(F)cc(-c2nc(-c3ccccn3)no2)c1 |  | 1.54% |
| CC(=O)OC1C(c2ccccc2)CCC(c2ccccc2)C1OC(C)=O (stereo unspecified) |  | 2.93% |
